In PubChem BioAssay (Tox21):
Inconclusive results are not listed. Activity calls are given as the source filed them. Unless noted, the call rests on the fitted dose curve; in most records, active means well fitted curve in the direction sought with a large enough effect in the repeat runs; inconclusive means weak or mixed curves; inactive means flat fitted curve, though single readings scatter.

Columns and labels:
[1] = qHTS assay to test for compound auto fluorescence at 460 nm (blue) in HEK293 cell free culture (AID 720681)
Method in brief: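 Compounds were added to cell-free DMEM with 10% FBS and fluorescence read directly. The blue channel used 405 nm excitation and 460 nm emission, with triamterene as the reference fluorophore.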

[2] = qHTS assay to test for compound auto fluorescence at 535 nm (green) in HEK293 cell free culture (AID 720682)
Method in brief: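 Compounds were pin-transferred into cell-free DMEM with 10% FBS, and green fluorescence was read at excitation 485 nm and emission 535 nm. Intensities were expressed as fluorescein-equivalent values.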

[3] = qHTS assay to test for compound auto fluorescence at 590 nm (red) in HEK293 cell free culture (AID 720683)
Method in brief: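 Cell-free wells of DMEM with 10% FBS received compound, and intrinsic fluorescence was read at excitation/emission 540/590 nm. Values expressed as equivalence to Rose Bengal sodium.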

[4] = qHTS assay to test for compound auto fluorescence at 590 nm (red) in HepG2 cell free culture (AID 720684)
Method in brief: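 Rose Bengal sodium served as the reference for red signal. Test compounds were dispensed into serum-containing MEM (10% FBS) without cells, and plates were read at 540/590 nm.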

[5] = qHTS assay to test for compound auto fluorescence at 460 nm (blue) in HepG2 cell free culture (AID 720685)
Method in brief: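 Cell-free plates of MEM plus 10% FBS received 23 nL compound or DMSO vehicle; blue-channel (405/460 nm) intensity scored against triamterene as reference fluorophore.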

[6] = qHTS assay to test for compound auto fluorescence at 535 nm (green) in HepG2 cell free culture (AID 720686)
[7] = qHTS assay to test for compound auto fluorescence at 460 nm (blue) in HepG2 cells (AID 720687)
Method in brief: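 HepG2 cells in MEM with 10% FBS, attached overnight at 37 C, were exposed to compound or DMSO for 1 hr at 37 C, 5% CO2. Blue fluorescence was read at 405/460 nm, with triamterene as reference fluorophore.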

[8] = qHTS assay to test for compound auto fluorescence at 535 nm (green) in HEK293 cells (AID 720680)
[9] = molecular target: Glucocorticoid receptor (Homo sapiens) (UniProt P04150); assay: qHTS assay to identify small molecule agonists of the glucocorticoid receptor (GR) signaling pathway (AID 720691; active means well fitted activation curve with a large enough effect in the signal ratio in the repeat runs, not every such curve was filed as active; the % refers to the signal ratio)
Method in brief: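 Cells: GR-bla HeLa, endogenous GR with stably integrated GRE-beta-lactamase reporter. Treatment 18 h, 37 C, compounds delivered in DMSO. Detection via LiveBLAzer B/G FRET substrate, 2 h RT, fluorescence intensity.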

[10] = molecular target: Glucocorticoid receptor (Homo sapiens) (UniProt P04150); assay: qHTS assay to identify small molecule antagonists of the glucocorticoid receptor (GR) signaling pathway (AID 720692; active means well fitted inhibition curve with a large enough effect in the signal ratio in the repeat runs, not every such curve was filed as active; the % refers to the signal ratio)
Method in brief: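 Quantitative HTS in antagonist format: HeLa cells expressing endogenous GR and a stably integrated GRE-bla reporter, stimulated with 5 nM dexamethasone (final) alongside test compounds for 18 h.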
On the % scale 0 is the no-effect control and ±100 the full control effect.

Chain of Glucocorticoid receptor (Homo sapiens) (P04150 whole entry, looked up): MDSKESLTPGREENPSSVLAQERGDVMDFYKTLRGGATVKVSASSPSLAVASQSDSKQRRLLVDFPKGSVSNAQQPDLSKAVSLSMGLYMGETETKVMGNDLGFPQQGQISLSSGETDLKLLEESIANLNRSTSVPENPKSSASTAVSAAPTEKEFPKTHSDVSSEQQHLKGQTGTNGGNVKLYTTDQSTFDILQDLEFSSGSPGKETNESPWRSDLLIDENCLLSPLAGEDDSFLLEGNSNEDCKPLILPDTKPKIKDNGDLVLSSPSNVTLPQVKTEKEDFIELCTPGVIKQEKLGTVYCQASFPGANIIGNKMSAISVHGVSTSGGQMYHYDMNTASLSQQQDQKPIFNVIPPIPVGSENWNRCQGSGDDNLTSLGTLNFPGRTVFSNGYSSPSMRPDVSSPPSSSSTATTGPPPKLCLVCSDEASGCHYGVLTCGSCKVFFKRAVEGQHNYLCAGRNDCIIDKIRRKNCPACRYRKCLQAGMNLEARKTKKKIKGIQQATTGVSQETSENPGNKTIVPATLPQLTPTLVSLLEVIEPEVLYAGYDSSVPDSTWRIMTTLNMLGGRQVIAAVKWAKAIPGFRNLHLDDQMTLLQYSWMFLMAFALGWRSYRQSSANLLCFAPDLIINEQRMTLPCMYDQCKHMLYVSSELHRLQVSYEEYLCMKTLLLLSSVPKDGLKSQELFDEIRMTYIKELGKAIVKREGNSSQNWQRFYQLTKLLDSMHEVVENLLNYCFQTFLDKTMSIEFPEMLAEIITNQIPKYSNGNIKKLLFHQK

CCOC(=O)CC1(C)OCC(C)O1 (stereo not given)
inactive: outcome [1] | outcome [2] | outcome [3] | outcome [4] | outcome [5] | outcome [6] | outcome [7]

CC(=O)CC(=O)Nc1ccc(C)cc1C
inactive: outcome [8] | outcome [1] | outcome [2] | outcome [3] | outcome [5] | outcome [6] | outcome [7] | Potency [9] | outcome [10]

CCCCCCCCCCOC(C)=O
inactive: outcome [8] | outcome [1] | outcome [2] | outcome [3] | outcome [5] | outcome [6] | outcome [7] | Potency [9] | outcome [10]

C=C(C)c1cccc(C(C)(C)N=C=O)c1
inactive: outcome [8] | outcome [1] | outcome [2] | outcome [3] | outcome [5] | outcome [6] | outcome [7] | Potency [9]

CO[C@@]1(NC(=O)Cc2cccs2)C(=O)N2C(C(=O)O)=C(COC(N)=O)CS[C@@H]21
inactive: outcome [8] | outcome [1] | outcome [2] | outcome [3] | outcome [5] | outcome [6] | outcome [7]

CC1(C)Oc2ccc(C#N)cc2[C@@H](N2CCCC2=O)[C@@H]1O
inactive: outcome [8] | outcome [1] | outcome [2] | outcome [3] | outcome [5] | outcome [6] | outcome [7] | Potency [9] | outcome [10]

COC(=O)c1ccccc1C(=O)O
inactive: outcome [8] | outcome [1] | outcome [2] | outcome [3] | outcome [5] | outcome [6] | outcome [7] | Potency [9] | outcome [10]

c1ccc2cnccc2c1
inactive: outcome [8] | outcome [1] | outcome [2] | outcome [3] | outcome [5] | outcome [6] | outcome [7] | Potency [9] | outcome [10]

Cc1ccc(C(=O)O)cc1[N+](=O)[O-]
inactive: outcome [1] | outcome [2] | outcome [3] | outcome [4] | outcome [5] | outcome [6] | outcome [7]

C=CCOC(=O)CCCCCC
inactive: outcome [8] | outcome [1] | outcome [2] | outcome [3] | outcome [5] | outcome [6] | outcome [7] | Potency [9] | outcome [10]

CCCCOCCOC(=O)COc1ccc(Cl)cc1Cl
inactive: outcome [8] | outcome [1] | outcome [2] | outcome [3] | outcome [5] | outcome [6] | outcome [7] | Potency [9] | outcome [10]

CCc1occc(=O)c1O
inactive: outcome [8] | outcome [1] | outcome [2] | outcome [3] | outcome [5] | outcome [6] | outcome [7] | Potency [9]

O=C(NCN1CCOCC1)c1cnccn1
inactive: outcome [8] | outcome [1] | outcome [2] | outcome [3] | outcome [5] | outcome [6] | outcome [7] | Potency [9] | outcome [10]

C=CCCCCCCCC
inactive: outcome [8] | outcome [1] | outcome [2] | outcome [3] | outcome [5] | outcome [6] | outcome [7] | Potency [9] | outcome [10]

CC(O)CC(C)O (stereo not given)
inactive: outcome [8] | outcome [1] | outcome [2] | outcome [3] | outcome [5] | outcome [6] | outcome [7] | Potency [9] | outcome [10]

Cc1cccc(Cl)c1
inactive: outcome [8] | outcome [1] | outcome [2] | outcome [3] | outcome [5] | outcome [6] | outcome [7] | Potency [9] | outcome [10]

CC1(C)CC(OC(=O)CCCCCCCCC(=O)OC2CC(C)(C)NC(C)(C)C2)CC(C)(C)N1
inactive: fluorescence, % of fluorescein [8] -0.0999% [at 18.6 µM] | fluorescence, % of fluorescent control [1] -0.182% [at 18.6 µM] | activity change [2] -0.0076% [at 18.6 µM] | fluorescence, % of fluorescent control [3] 0.038% [at 18.6 µM] | fluorescence, % of fluorescent control [5] -0.0702% [at 18.6 µM] | fluorescence, % of fluorescein control [6] -0.17% [at 18.6 µM] | fluorescence, % of fluorescent control [7] -0.0104% [at 18.6 µM] | Potency [9] | outcome [10]

CC1c2ccccc2CN1NC(=O)c1ccc(Cl)c(S(N)(=O)=O)c1 (stereo not given)
inactive: outcome [8] | outcome [1] | outcome [2] | outcome [3] | outcome [5] | outcome [6] | outcome [7] | Potency [9] | outcome [10]

Nc1nc(-c2ccccc2)c(Br)c(=O)[nH]1
inactive: outcome [8] | outcome [1] | outcome [2] | outcome [3] | outcome [5] | outcome [6] | outcome [7] | Potency [9]

O=Cc1ccccc1Cl
inactive: outcome [8] | outcome [1] | outcome [2] | outcome [3] | outcome [5] | outcome [6] | outcome [7] | Potency [9] | outcome [10]

CC1CC(=O)CC(C)(C)C1 (stereo not given)
inactive: outcome [8] | outcome [1] | outcome [2] | outcome [3] | outcome [5] | outcome [6] | outcome [7] | Potency [9] | outcome [10]

COC(C)(OC)OC
inactive: outcome [8] | outcome [1] | outcome [2] | outcome [3] | outcome [5] | outcome [6] | outcome [7] | Potency [9] | outcome [10]

C=CCCCCCCCCC(=O)OCCCC
inactive: outcome [1] | outcome [2] | outcome [3] | outcome [4] | outcome [5] | outcome [6] | outcome [7]

CC(=O)CCc1ccc(OC(C)=O)cc1
inactive: outcome [8] | outcome [1] | outcome [2] | outcome [3] | outcome [5] | outcome [6] | outcome [7] | Potency [9] | outcome [10]

Fc1ccccc1
inactive: outcome [8] | outcome [1] | outcome [2] | outcome [3] | outcome [5] | outcome [6] | outcome [7] | Potency [9] | outcome [10]

O/N=C/C=N/O
inactive: outcome [1] | outcome [2] | outcome [3] | outcome [5] | outcome [6] | outcome [7] | Potency [9] | outcome [10]

CCCCOCC(C)O (stereo not given)
inactive: outcome [1] | outcome [2] | outcome [3] | outcome [4] | outcome [5] | outcome [6] | outcome [7] | Potency [9] | outcome [10]

COC(=O)c1cc(Cl)cc(Cl)c1
inactive: outcome [1] | outcome [2] | outcome [3] | outcome [4] | outcome [5] | outcome [6] | outcome [7] | Potency [9] | outcome [10]
